# Data reported in the supplement of paper PMC8728848.
# Many of the other results were omitted from the sample, so the strongest signals are more common in it than they were.
# Legend:
# Assay in all cases: glycan array binding signal (z-score within array); higher = stronger binding
# Conditions in all cases: glycan notation: IUPAC condensed, linker removed
# [1] = biological target: GlcNAc(b1-3)[GlcNAc(b1-6)]Gal(b1-4)GlcNAc
# Procedure, shortened: (§1)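 Glycan array data were curated from 3228 arrays in the Consortium for Functional Glycomics database and kept only where the protein sequence was available. Glycan names were converted to IUPAC-condensed notation, and columns mapping to the same glycan were averaged. The binding signal is a within-array Z-score, averaged across arrays of the same protein sequence at different concentrations or buffers and across linkers. Negative Z-scores can be read as non-binding.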
# [2] = biological target: Man(a1-2)Man(a1-2)Man(a1-6)[Man(a1-3)]Man
# Procedure, shortened: as §1
# [3] = biological target: Man(a1-3)[Man(a1-6)]Man(a1-6)[Man(a1-3)]Man
# Procedure, shortened: as §1
# [4] = biological target: Neu5Ac(a2-3)Gal(b1-3)GlcNAc(b1-3)Gal(b1-4)GlcNAc
# Procedure, shortened: as §1
# [5] = biological target: Neu5Ac(a2-3)Gal(b1-3)GlcNAc(b1-4)Gal(b1-4)Glc
# Procedure, shortened: as §1
# [6] = biological target: Neu5Ac(a2-3)Gal(b1-3)[Fuc(a1-4)]GlcNAc(b1-3)Gal(b1-4)[Fuc(a1-3)]GlcNAc
# Procedure, shortened: as §1
# [7] = biological target: Neu5Ac(a2-3)Gal(b1-4)GlcNAc(b1-3)Gal
# Procedure, shortened: as §1
# [8] = biological target: Neu5Ac(a2-3)Gal(b1-4)GlcNAc(b1-3)Gal(b1-4)GlcNAc(b1-3)Gal(b1-4)GlcNAc(b1-2)Man(a1-3)[Neu5Ac(a2-3)Gal(b1-4)GlcNAc(b1-3)Gal(b1-4)GlcNAc(b1-3)Gal(b1-4)GlcNAc(b1-2)Man(a1-6)]GalNAc
# Procedure, shortened: as §1
# [9] = biological target: Neu5Ac(a2-3)Gal(b1-4)[Fuc(a1-3)]GlcNAc(b1-6)[Neu5Ac(a2-3)Gal(b1-3)]GalNAc
# Procedure, shortened: as §1
# [10] = biological target: Neu5Ac(a2-3)[GalNAc(b1-4)]Gal(b1-4)Glc
# Procedure, shortened: as §1
# [11] = biological target: Neu5Ac(a2-6)Gal(b1-4)GlcNAc(b1-3)Gal(b1-4)GlcNAc(b1-6)[Gal(b1-3)]GalNAc
# Procedure, shortened: as §1
# Neu5Ac(a2-8)Neu5Ac = biological target: Neu5Ac(a2-8)Neu5Ac
# Procedure, shortened: as §1
# [12] = biological target: Neu5Ac(a2-8)Neu5Ac(a2-3)Gal(b1-3)GalNAc(b1-4)[Neu5Ac(a2-3)]Gal(b1-4)Glc
# Procedure, shortened: as §1
# [13] = biological target: Neu5Ac(a2-8)Neu5Ac(a2-8)Neu5Ac(a2-3)Gal(b1-4)Glc
# Procedure, shortened: as §1
# [14] = biological target: Neu5Ac(a2-8)Neu5Gc(a2-3)Gal(b1-4)GlcNAc
# Procedure, shortened: as §1
# [15] = biological target: Neu5Gc(a2-8)Neu5Ac(a2-3)Gal(b1-4)GlcNAc
# Procedure, shortened: as §1
binder,measurement,setting,value
"Als1 (Candida albicans), P46590 (protein) KTITGVFDSFNSLTWSNAANYAFKGPGYPTWNAVLGWSLDGTSANPGDTFTLNMPCVFKYTTSQTSVDLTADGVKYATCQFYSGEEFTTFSTLTCTVNDALKSSIKAFGTVTLPIAFNVGGTGSSTDLEDSKCFTAGTNTVTFNDGDKDISIDVEFEKSTVDPSGYLYASRVMPSLNKVTTLFVAPQCENGYTSGTMGFSSSNGDVAIDCSNIHIGITKGLNDWNYPVSSESFSYTKTCTSNGIQIKYQNVPAGYRPFIDAYISATDVNQYTLAYTNDYTCAGSRLQSKPFTLRWTGYKNSDAGSNGIVIVATTRTVTDSTTAVTTLPFNPSVDKTKTIEILQPIPTTTITTSYVGVTTSYLTKTAPIGETATVIVDVPYHTTTTVTSEWTGTITTTTTRTNPTDSIDTVVVQVP",glycan array binding signal (z-score),[1],-0.361
same,glycan array binding signal (z-score),[2],-0.553
same,glycan array binding signal (z-score),[3],1.09
same,glycan array binding signal (z-score),[4],-0.473
same,glycan array binding signal (z-score),[5],4.25
same,glycan array binding signal (z-score),[6],-0.015
same,glycan array binding signal (z-score),[7],-0.274
same,glycan array binding signal (z-score),[8],3.84
same,glycan array binding signal (z-score),[9],2.16
same,glycan array binding signal (z-score),[10],-0.291
same,glycan array binding signal (z-score),[11],-0.05
same,glycan array binding signal (z-score),Neu5Ac(a2-8)Neu5Ac,-0.045
same,glycan array binding signal (z-score),[12],-0.627
same,glycan array binding signal (z-score),[13],-0.083
same,glycan array binding signal (z-score),[14],-0.049
same,glycan array binding signal (z-score),[15],4.63
